# Data published in the supplement of paper PMC8728848.
# The sample as a whole holds a higher share of the strongest signals than the screen did.
# How the values were obtained:
# Test in all cases: glycan array binding signal (z-score within array); higher = stronger binding
# Conditions in all cases: glycan notation: IUPAC condensed, linker removed
# [1] = molecular target: Fuc(a1-2)Gal(b1-3)GlcNAc(b1-3)[Neu5Ac(a2-6)Gal(b1-4)GlcNAc(b1-6)]Gal(b1-4)Glc
# In short: (§1)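 Glycan array binding is given as a within-array Z-score, which can be read as non-binding when negative. The arrays, 3228 of them, came from the Consortium for Functional Glycomics database and were retained only where the protein sequence was available. Z-scores were averaged across arrays of the same protein sequence at different concentrations or buffers and across linkers.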
# [2] = molecular target: Fuc(a1-2)Gal(b1-3)[Fuc(a1-4)]GlcNAc(b1-2)Man(a1-3)[Fuc(a1-2)Gal(b1-3)[Fuc(a1-4)]GlcNAc(b1-2)Man(a1-6)]Man(b1-4)GlcNAc(b1-4)[Fuc(a1-6)]GlcNAc(b1-4)[Fuc(a1-6)]GlcNAc
# In short: as §1
# [3] = molecular target: Fuc(a1-2)Gal(b1-4)Glc
# In short: as §1
# [4] = molecular target: Fuc(a1-2)Gal(b1-4)Glc6S
# In short: as §1
# [5] = molecular target: Fuc(a1-2)Gal(b1-4)GlcNAc
# In short: as §1
# [6] = molecular target: Fuc(a1-2)Gal(b1-4)GlcNAc(b1-3)[Fuc(a1-2)Gal(b1-4)GlcNAc(b1-6)]GalNAc
# In short: as §1
# [7] = molecular target: Fuc(a1-2)Gal(b1-4)GlcNAc(b1-6)GalNAc
# In short: as §1
# [8] = molecular target: Fuc(a1-2)Gal(b1-4)GlcNAc6S
# In short: as §1
# [9] = molecular target: Fuc(a1-2)Gal(b1-4)[Fuc(a1-3)]GlcNAc(b1-2)Man(a1-3)[Fuc(a1-2)Gal(b1-4)[Fuc(a1-3)]GlcNAc(b1-2)Man(a1-6)]Man(b1-4)GlcNAc(b1-4)[Fuc(a1-6)]GlcNAc
# In short: as §1
# [10] = molecular target: Fuc(a1-2)Gal6S(b1-3)GlcNAc
# In short: as §1
# [11] = molecular target: Fuc(a1-2)Gal6S(b1-4)Glc
# In short: as §1
# [12] = molecular target: Fuc(a1-2)Gal6S(b1-4)Glc6S
# In short: as §1
# [13] = molecular target: Fuc(a1-2)[Gal(a1-3)]Gal
# In short: as §1
# [14] = molecular target: Fuc(a1-2)[Gal(a1-3)]Gal(b1-4)GlcNAc(b1-2)Man(a1-3)[Fuc(a1-2)[Gal(a1-3)]Gal(b1-4)GlcNAc(b1-2)Man(a1-6)]Man(b1-4)GlcNAc(b1-4)GlcNAc
# In short: as §1
# [15] = molecular target: Fuc(a1-2)[Gal(a1-3)]Gal(b1-4)[Fuc(a1-3)]GlcNAc(b1-3)GalNAc
# In short: as §1
# [16] = molecular target: Fuc(a1-2)[Gal(a1-4)]Gal(b1-4)GalNAc
# In short: as §1
# [17] = molecular target: Fuc(a1-2)[Gal(a1-4)]Gal(b1-4)GlcNAc
# In short: as §1
# [18] = molecular target: Fuc(a1-2)[GalNAc(a1-4)]Gal(b1-4)GlcNAc
# In short: as §1
# [19] = molecular target: Fuc(a1-3)[Gal(b1-4)]GlcNAc(b1-6)[Gal(b1-3)GlcNAc(b1-3)]Gal(b1-4)Glc
# In short: as §1
# [20] = molecular target: Fuc(a1-3)[GalNAc(b1-4)]GlcNAc6S
# In short: as §1
# [21] = molecular target: Gal(a1-3)Gal(b1-4)GlcNAc(b1-2)Man(a1-3)[Gal(a1-3)Gal(b1-4)GlcNAc(b1-2)Man(a1-6)]Man(b1-4)GlcNAc(b1-4)GlcNAc
# In short: as §1
# [22] = molecular target: Gal(a1-4)Gal(b1-4)GlcNAc(b1-2)Man(a1-3)[Gal(a1-4)Gal(b1-4)GlcNAc(b1-2)Man(a1-6)]Man(b1-4)GlcNAc(b1-4)GlcNAc
# In short: as §1
# [23] = molecular target: Gal(a1-4)GlcNAc
# In short: as §1
# [24] = molecular target: Gal(b1-3)GalNAc(b1-4)[Neu5Ac(a2-3)]Gal(b1-4)Glc
# In short: as §1
# [25] = molecular target: Gal(b1-3)GlcNAc(a1-6)Gal(b1-4)GlcNAc
# In short: as §1
# [26] = molecular target: Gal(b1-3)GlcNAc(b1-2)Man(a1-3)[Gal(b1-3)GlcNAc(b1-2)Man(a1-6)]Man(b1-4)GlcNAc(b1-4)GlcNAc
# In short: as §1
# [27] = molecular target: Gal(b1-3)GlcNAc(b1-2)Man(a1-3)[Gal(b1-3)GlcNAc(b1-2)Man(a1-6)]Man(b1-4)GlcNAc(b1-4)[Fuc(a1-6)]GlcNAc
# In short: as §1
# [28] = molecular target: Gal(b1-3)[Fuc(a1-4)]GlcNAc(b1-6)GalNAc
# In short: as §1
# [29] = molecular target: Gal(b1-3)[Neu5Ac(a2-6)]GlcNAc(a1-4)Gal(b1-4)Glc
# In short: as §1
# [30] = molecular target: Gal(b1-3)[Neu5Ac(a2-6)]GlcNAc(b1-4)Gal(b1-4)Glc
# In short: as §1
binder,measurement,setting,value
"UEA-I (Ulex europaeus), P22972 (protein) SDDLSFKFKNFSQNGKDLSFQGDASVIETGVLQLNKVGNNLPDETGGIARYIAPIHIWNCNTGEVASFITSFSFFMETSANPKAATDGLTFFLAPPDSPLRRAGGYFGLFEDTKDNDSSYQTVAVEFDTIGSPVNFDDPGFPHIGIDVNRVKSINAERWNKRYGLNNVANVEIIYEASSKTLTASLTYPSDQTSISVTSIVDLKEILPEWVSVGFSGGTYIGRQATHEVLNWYFTSNLINTNS",glycan array binding signal (z-score),[1],-0.101
same,glycan array binding signal (z-score),[2],-0.186
same,glycan array binding signal (z-score),[3],4.65
same,glycan array binding signal (z-score),[4],8.87
same,glycan array binding signal (z-score),[5],5.04
same,glycan array binding signal (z-score),[6],5.44
same,glycan array binding signal (z-score),[7],4.28
same,glycan array binding signal (z-score),[8],5.67
same,glycan array binding signal (z-score),[9],-0.035
same,glycan array binding signal (z-score),[10],-0.194
same,glycan array binding signal (z-score),[11],4.67
same,glycan array binding signal (z-score),[12],5.33
same,glycan array binding signal (z-score),[13],-0.199
same,glycan array binding signal (z-score),[14],-0.194
same,glycan array binding signal (z-score),[15],-0.022
same,glycan array binding signal (z-score),[16],5.51
same,glycan array binding signal (z-score),[17],5.58
same,glycan array binding signal (z-score),[18],5.17
same,glycan array binding signal (z-score),[19],-0.103
same,glycan array binding signal (z-score),[20],-0.217
same,glycan array binding signal (z-score),[21],-0.163
same,glycan array binding signal (z-score),[22],0.015
same,glycan array binding signal (z-score),[23],-0.168
same,glycan array binding signal (z-score),[24],-0.207
same,glycan array binding signal (z-score),[25],-0.139
same,glycan array binding signal (z-score),[26],-0.101
same,glycan array binding signal (z-score),[27],-0.16
same,glycan array binding signal (z-score),[28],-0.098
same,glycan array binding signal (z-score),[29],-0.409
same,glycan array binding signal (z-score),[30],-0.234
